# KCNH2 3.1 inh: qHTS for Inhibitors of KCHN2 3.1: Mutant qHTS. AID 720553, 2013. activity change, % (tested at about 1.8 µM). U2OS KCNH2 3.1, thallium flux FluxOr; stronger effect = lower value. actives 0.95% (n = 340,000). Potassium voltage-gated channel subfamily H member 2, brain isoform KCNH2 3.1 (human);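 active = maximum activity change below -70%; inconclusive = maximum activity change from -70% to -50%; inactive = maximum activity change above -50%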;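 also: thallium influx rate constant from kinetic fluorescence after stimulation buffer; % is scaled to controls: 0 for no effect and ±100 for the full control effect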
#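 Thallium flux via FluxOr fluorescence (Red40 quencher, 45 min loading) in U2OS cells virally expressing the KCNH2 3.1 isoform (1.77 x 10^8 /mL virus, overnight at 37 C). Rate constants from 2-min kinetic reads post-stimulation, normalised to positive and negative controls.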
# BCR signal inh: qHTS Assay to Find Inhibitors of Chronic Active B-Cell Receptor Signaling; ABC-DLBCL IkBa-CBG/CBR reporter, luminescence ratio, 4 h; Potency, µM (top dose mostly 46.1 µM), for inactives: at the top dose activity change, negative = inhibition, most hits filed as inhibitors; actives 0.05% (n = 340,000); active = well fitted inhibition curve with a large enough effect in the signal ratio, with a control signal flat, not every such curve was filed as active; inconclusive = small, poorly fitted or top-dose-only effect, or effect the other way, or a change in a side signal; the % refers to the signal ratio;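 also: potency is read from the fitted curve at half-maximal effect; plate controls were basal doxycycline-induced cells for no effect and cells given 10 µM MG132 for full effect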
#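 Concentration-response series (up to 46 uM) were applied to TMD8 dual-reporter cells for 4 h at 37C with doxycycline. Green/red ratio, after filter-overlap correction, defined %Activity; red signal alone was normalised to basal cells and zero luminescence.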
# 12-LOX inh: Primary qHTS assay for inhibitors of human arachidonate 12S-lipoxygenase (ALOX12): Round 2. Potency, µM (series often up to 108 µM), without a hit: at the top dose activity change, negative = inhibition, usual class: inhibitors. Polyunsaturated fatty acid lipoxygenase ALOX12 (Homo sapiens), P18054. purified 12hLO, xylenol orange hydroperoxide absorbance. actives 1.1% (n = 580,000). AID 1671190, 2021; active = well fitted inhibition curve with a large enough effect; inconclusive = small, poorly fitted or top-dose-only effect, or another doubt; inactive = no such curve, though single readings can be large or run the other way; also: potency is read from the fitted curve at half-maximal effect; % is scaled to controls: 0 for no effect and ±100 for the full control effect
#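 Purified human 12hLO (150 nM final) in 25 mM Hepes, 0.01% Triton X-100, pH 7.0 was preincubated 15 min at room temperature with compound. Then 40 uM arachidonic acid was added, 30 min. Hydroperoxide was read by Fe-XO absorbance ratio 573/405 nm.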
# ClpP mod: qHTS Assay for Activators of ClpP; purified B. subtilis ClpP, FRET peptide cleavage, 20 min; Potency, µM (highest dose often 57.5 µM), for inactives: at the highest dose activity change, negative = active; actives 1.9% (n = 340,000); AID 651965, 2013; active = well fitted falling curve with a large enough effect; inconclusive = small, poorly fitted or top-dose-only effect; inactive = no such curve, though single readings can be large or run the other way; also: potency is read from the fitted curve at half-maximal effect; the source files actives as falling curves though it sought activators and does not explain the sign; nearly all actives have a fitted effect of over 65% in size
#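 Purified B. subtilis ClpP, 10 microg/mL final in Tris/HCl pH8 with KCl, BSA, glycerol and Tween-20, cleaved an Abz/nitrotyrosine-quenched decapeptide. Fluorescence (ex 320, em 430) was read at 0 and 20 min at room temperature. Delta was normalized to 5.8 microM ADEP and DMSO/no-enzyme controls.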
# LDHA inh: qHTS assay for inhibitors of human lactate dehydrogenase; activity change, % (values are at about 110 or 230 µM); AID 1347041, 2019; purified LDHA, NADH/diaphorase-resazurin fluorescence; stronger effect = lower value; actives 0.15% (n = 480,000); L-lactate dehydrogenase A chain (Homo sapiens), P00338; in the data active = activity change below about -30%; inconclusive = mostly about -25% to -30%;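 also: plate controls were DMSO wells for no effect and wells without enzyme for full effect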
#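 LDH5 2 nM; NADH 0.06 mM, pyruvate 0.2 mM; 200 mM Tris pH 7.4, EDTA, Tween-20; 5 min RT. Detection: diaphorase 0.133 mg/mL + resazurin 37 µM, fluorescence ex540/em590 at 0 and 20 min; normalized to enzyme-free and DMSO wells.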
# hERG WT inh: qHTS for Inhibitors of KCHN2 3.1: Wildtype qHTS; Voltage-gated inwardly rectifying potassium channel KCNH2 (Homo sapiens), Q12809; U2OS, BacMam KCNH2, thallium flux FluxOr; stronger effect = lower value; activity change, % at 1.84 µM; actives 0.37% (n = 340,000); AID 720551, 2013;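 active = maximum activity change below -70%; inconclusive = maximum activity change between -70% and -50%; inactive = maximum activity change above -50%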; also: % is scaled to controls: 0 for no effect and ±100 for the full control effect
#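 U2OS cells transduced with wild-type KCNH2 virus are loaded with FluxOr dye for 45 min, and thallium flux is measured in kinetic reads before and after stimulation buffer. Rate constants are normalized to DMSO controls.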
# Numbers without * were called inactive; u = inconclusive; x = no result given; ! = a repeat was not active; [ ] = another dose, or the depositor's remark. In the library only some 3% were active in any assay of this set; here they are far more common.
SMILES,KCNH2 3.1 inh,BCR signal inh,12-LOX inh,ClpP mod,LDHA inh,hERG WT inh
CO/N=C(\C(=O)O)c1cn2ccsc2n1,x,x,2.2µM*,x,-4,x
CCc1nnsc1C(=O)N(C)Cc1ccc(F)cc1F,x,x,42%,x,2,x
CCn1cc(CN2CC[C@H]3C(=O)NCCCCCCN(Cc4ccncc4)[C@@H]3C2)cn1,x,x,135%,x,x,x
CCCCN(C)C(=O)CCCCn1c(=O)[nH]c2cc(OCC)c(OCC)cc2c1=O,2,0%,-10%,35µM*,-7,-11
O=C1NC(=S)S/C1=C\c1cc(Cl)cc(Cl)c1O,2,x,45µM*,-3%,-7,-19
CCn1c2ccccc2c2cc(/C=N/n3cnnc3)ccc21,-12,u,0%,25µM*,-10,-6
Cc1ccc(CNc2ccc(N3CCOCC3)cc2)cc1,-7,-1%,u,x,23,-1
N#Cc1ccc(C(=O)NC2CCSc3ccccc32)cc1 (stereo not drawn),x,x,30%,x,6,x
c1ccc2c(C3=NNC(=NC4CC4)SC3)c[nH]c2c1,8,-15%,-2%,-5%,-1,-10
CC(=O)c1cccc(-c2ccc3c(=O)[nH]c(Nc4ccccc4)cc3c2)c1,12,x,-23%,-2%,6,10
O=S(=O)(c1ccc2nc(-c3ccco3)c(-c3ccco3)nc2c1)N1CCOCC1,-1,9%,14µM*,-11%,17,-8
CCCCOc1ccccc1NC(=O)c1ccco1,-11,u,0%,13µM*,-1,-13
CC(NC(=O)c1cc2sccc2n1Cc1ccc(F)cc1)c1ccccc1 (stereo not drawn),x,x,-19%,-1%,1,x
Cc1cccc(C(=O)Nc2cc3c(cc2SCc2ccco2)n(C)c(=O)n3C)c1,x,x,u,x,20,x
CCOc1cc(C2/C(=C(\O)c3ccc(Cl)cc3)C(=O)C(=O)N2c2cc(C)on2)ccc1O (stereo not drawn),x,x,16µM*,x,11,x
COc1ccccc1OCC(=O)c1c(C)[nH]c2ccccc12,x,x,u,x,-3,x
CCOc1ccc(NC(=O)CSc2nc3ccccc3c(=O)n2CC2CCCO2)cc1 (stereo not drawn),x,x,-4%,x,-5,x
COc1ccc(OC)c(/C=N/NC(=O)CNC(=O)c2cccc3ccccc23)c1,8,-1%,72%,18µM*,-9,0
C/C(=N\O)c1cccc(-n2cccc2)c1,x,x,u,x,0,x
Cc1oc2cc(OC(=O)C3CC3)ccc2c(=O)c1-c1ccc(Cl)cc1,x,x,2%,x,2,x
CCOCCCNC(=O)c1ccc2c(c1)NC(=O)C(CS(=O)(=O)Cc1ccc(F)cc1Cl)N2 (stereo not drawn),x,-3%,0%,7.1µM*,2,x
CCOC(=O)Nc1cc2c(C)cc(=O)oc2cc1C,-3,0%,12%,16µM*,-2,-5
COC(=O)C(C)Sc1ncnc2c1c(-c1ccccc1)cn2-c1ccc(OC)cc1 (stereo not drawn),-31,12%,-3%,u,1,3
Cc1cc(C)c(S(=O)(=O)/N=C2/C=C(SCC(=O)O)C(=O)c3ccccc32)cc1C,-117*,u,x,x,53,5
CN(C)CCCNC(=S)NCCNc1nc2cc3c(cc2cc1C#N)OCO3,-2,-13%,-16%,4%,-6,5
SMILES,KCNH2 3.1 inh,BCR signal inh,12-LOX inh,ClpP mod,LDHA inh,hERG WT inh
Cc1ccc(C2N=C(N)Nc3nc4ccccc4n32)cc1 (stereo not drawn),1,0%,6%,-3%,2,3
Fc1ccc(-c2csc(=S)[nH]2)cc1,9,u,7.9µM*!,x,-1,-10
CN(C)CCCN(Cc1cccc2ccccc12)Cc1cccc2ccccc12,x,x,5µM*,x,4,x
CC(C)COc1ccc(-c2nnc(-c3ccncc3)o2)cc1,12,8%,-3%,32µM*,-11,2
O=C(Nc1ccc(C(=O)NN2C(=O)c3ccccc3C2=O)cc1)c1ccccc1,5,-2%,-1%,-5%,6,14
CCOC(=O)CNC(=O)c1cc2cccc(OCC)c2oc1=O,x,x,u,x,6,x
COC(=O)c1ccc(CSC2=NC[C@@H]3[C@@H]4C(=O)N(Cc5ccccc5)C(=O)[C@@H]4[C@](C)(C(=O)OC)N23)cc1,23,0%,-23%,3%,-3,2
COc1cccc(OC)c1OCCCCN1CCCC1,-16,4%,u,-1%,-12,-1
Oc1ccc(Br)cc1C=Nc1ccc2c3c(cccc13)CC2,-11,-3%,4%,32µM*,10,2
Cc1ccc(CN(Cc2cc3cccc(C)c3[nH]c2=O)C(=S)NCCCN(C)C)cc1,-49,9%,-30%,22µM*,-4,26
S=C(NCc1ccccc1)NCc1ccco1,-2,-6%,0%,-4%,0,0
COc1ccccc1NS(=O)(=O)c1cc(N)ccc1N1CCCCC1,0,1%,u,2%,3,x
Cc1cccc(NC(=O)NNC(=O)c2cc3occc3[nH]2)c1C,-449*,0%,13%,-2%,-4,-14
CC(=O)Nc1ccc(Sc2ccccc2C(=O)O)cn1,-12,5%,2µM*,-8%,-12,10
CCOCCOC(=O)c1nc2ccccc2nc1Nc1cc(C)cc(C)c1,x,x,7.1µM*,x,3,x
C/C=C(/C)C(=O)O[C@@H]1c2c(ccc3ccc(=O)oc23)OC(C)(C)[C@@H]1OC(C)=O,-3,1%,u,4%,-1,1
C=CCNC(=O)c1ccc([N+](=O)[O-])c(Cl)c1,1,1%,10%,x,-1,-10
CS(=O)(=O)Nc1cccc(CNC(=O)CCC2CCCCC2)c1,x,x,16%,x,-25,x
S=C(Nc1ccc(Oc2ccccc2)cc1)NC1CCCCC1,-11,u,u,-1%,-3,-31
CC(C)(C)c1ccc(-c2cc(C[C@H]3CNCC[C@H]3CC(=O)NCc3ccc(F)cc3)no2)cc1,x,x,22µM*,x,x,x
CCC(=O)N1CCc2c(sc3ncnc(NCc4ccccc4)c23)C1,x,x,-8%,x,x,x
COc1ccc(-c2cc([C@H]3[C@@H]4C=CCC[C@@]4(C)C(=O)N3Cc3ccccc3)ccc2F)cc1OC,7,u,11µM*,-22%,2,7
